# Reference: PMC11062922 (Nature Chemical Biology, 2023)
# Where two headings read alike, the source gives them in different places.
# Columns and labels:
# CAMK2G = system: CAMK2G; parameters: species or system human, MV4-11 + K-562 + COLO205 + SK-N-BE2 + OVCAR-8; conditions: read-out: apparent Kd, compound concentrations: 100 nM and 1000 nM (sheet 'Samples'), n = 1
# CDK12 = system: CDK12; parameters: species or system human, MV4-11 + K-562 + COLO205 + SK-N-BE2 + OVCAR-8; conditions: read-out: apparent Kd, compound concentrations: 100 nM and 1000 nM (sheet 'Samples'), n = 1
# EPHA7 = system: EPHA7; parameters: species or system human, MV4-11 + K-562 + COLO205 + SK-N-BE2 + OVCAR-8; conditions: read-out: apparent Kd, compound concentrations: 100 nM and 1000 nM (sheet 'Samples'), n = 1
# ERN2 = system: ERN2; parameters: species or system human, MV4-11 + K-562 + COLO205 + SK-N-BE2 + OVCAR-8; conditions: read-out: apparent Kd, n = 1
# FES = system: FES; parameters: species or system human, MV4-11 + K-562 + COLO205 + SK-N-BE2 + OVCAR-8; conditions: read-out: apparent Kd, compound concentrations: 100 nM and 1000 nM (sheet 'Samples'), n = 1
# MAP3K1 = system: MAP3K1; parameters: species or system human, MV4-11 + K-562 + COLO205 + SK-N-BE2 + OVCAR-8; conditions: read-out: apparent Kd, n = 1
# MAP3K4 = system: MAP3K4; parameters: species or system human, MV4-11 + K-562 + COLO205 + SK-N-BE2 + OVCAR-8; conditions: read-out: apparent Kd, n = 1
# MAP3K6 = system: MAP3K6; parameters: species or system human, MV4-11 + K-562 + COLO205 + SK-N-BE2 + OVCAR-8; conditions: read-out: apparent Kd, compound concentrations: 100 nM and 1000 nM (sheet 'Samples'), n = 1
# MDN1 = system: MDN1; parameters: species or system human, MV4-11 + K-562 + COLO205 + SK-N-BE2 + OVCAR-8; conditions: read-out: apparent Kd, n = 1
# NEK1 = system: NEK1; parameters: species or system human, MV4-11 + K-562 + COLO205 + SK-N-BE2 + OVCAR-8; conditions: read-out: apparent Kd, n = 1
# PLK1 = system: PLK1; parameters: species or system human, MV4-11 + K-562 + COLO205 + SK-N-BE2 + OVCAR-8; conditions: read-out: apparent Kd, compound concentrations: 100 nM and 1000 nM (sheet 'Samples'), n = 1
# ACVR2B = system: ACVR2B; parameters: species or system human, MV4-11 + K-562 + COLO205 + SK-N-BE2 + OVCAR-8; conditions: read-out: apparent Kd, n = 1
# GRK6 = system: GRK6; parameters: species or system human, MV4-11 + K-562 + COLO205 + SK-N-BE2 + OVCAR-8; conditions: read-out: apparent Kd, n = 1
# CSNK2A1 = conditions: hek293t cells
# CSNK2A2 = conditions: hek293t cells
# CDK4 = system: CDK4; parameters: species or system human, MV4-11 + K-562 + COLO205 + SK-N-BE2 + OVCAR-8; conditions: read-out: apparent Kd, compound concentrations: 100 nM and 1000 nM (sheet 'Samples'), n = 1
# MCM5 = system: MCM5; parameters: species or system human, MV4-11 + K-562 + COLO205 + SK-N-BE2 + OVCAR-8; conditions: read-out: apparent Kd, n = 1
# ADRBK1 = system: ADRBK1; parameters: species or system human, MV4-11 + K-562 + COLO205 + SK-N-BE2 + OVCAR-8; conditions: read-out: apparent Kd, n = 1
# PIM3 = system: PIM3; parameters: species or system human, MV4-11 + K-562 + COLO205 + SK-N-BE2 + OVCAR-8; conditions: read-out: apparent Kd, compound concentrations: 100 nM and 1000 nM (sheet 'Samples'), n = 1
# PRKCZ = system: PRKCZ; parameters: species or system human, MV4-11 + K-562 + COLO205 + SK-N-BE2 + OVCAR-8; conditions: read-out: apparent Kd; compound concentrations:100 nM and 1000 nM (sheet 'Samples'); n = 1
# [1] = compound concentrations:100 nM and 1000 nM (sheet 'Samples')
structure (smiles),measurement,setting,value
Cn1ncc2c(N)ncnc21 [SKF-18267],potency estimated from few doses,CAMK2G; CATDS: 7.7542498365532697E-3,0.382 µM
same,potency estimated from few doses,CDK12; CATDS: 3.82162717704907E-3,1.51 µM
same,potency estimated from few doses,EPHA7; CATDS: 4.1620084388922602E-3,1.21 µM
same,potency estimated from few doses,"ERN2; compound concentrations: 100 nM and 1000 nM (sheet 'Samples'), CATDS: 4.8185865403999398E-3",0.877 µM
same,potency estimated from few doses,FES; CATDS: 5.1575309929755304E-3,0.766 µM
same,potency estimated from few doses,"MAP3K1; compound concentrations: 100 nM and 1000 nM (sheet 'Samples'), CATDS: 4.4631882369260602E-3",1.03 µM
same,potency estimated from few doses,"MAP3K4; compound concentrations: 100 nM and 1000 nM (sheet 'Samples'), CATDS: 4.0015325722358502E-3",1.34 µM
same,potency estimated from few doses,MAP3K6; CATDS: 4.1891325824414301E-3,1.19 µM
same,potency estimated from few doses,"MDN1; compound concentrations: 100 nM and 1000 nM (sheet 'Samples'), CATDS: 5.0398543071368297E-3",0.801 µM
same,potency estimated from few doses,"NEK1; compound concentrations: 100 nM and 1000 nM (sheet 'Samples'), CATDS: 3.5725639465568099E-3",1.82 µM
COc1ccc(Nc2ncc(C#N)c(Nc3ccccc3C(N)=O)n2)cc1N1CCN(C)CC1.Cl [GSK1558669A],potency estimated from few doses,FES; CATDS: 8.0815646455300594E-3,0.387 µM
same,potency estimated from few doses,"MAP3K4; compound concentrations: 100 nM and 1000 nM (sheet 'Samples'), CATDS: 1.60153050048602E-2",0.0579 µM
same,potency estimated from few doses,"NEK1; compound concentrations: 100 nM and 1000 nM (sheet 'Samples'), CATDS: 8.9161421311332902E-3",0.272 µM
same,potency estimated from few doses,PLK1; CATDS: 1.2041031249847799E-2,0.113 µM
CCOC(=O)N1CCC(n2cnc(-c3ccc(F)cc3)c2-c2ccnc(N)n2)CC1 [SB-219952],potency estimated from few doses,EPHA7; CATDS: 8.0080287869844797E-3,1.69 µM
Cc1ccc(Nc2ccnc(Nc3ccc4c(c3)CS(=O)(=O)C4)n2)cc1O.Cl [GW579362A],potency estimated from few doses,"ACVR2B; compound concentrations: 100 nM and 1000 nM (sheet 'Samples'), CATDS: 0.34366648341671902",0.0124 µM
Cc1cccc(Nc2nc(N[C@H]3CCCC[C@H]3N)ncc2C(N)=O)c1.Cl [GSK986310C],potency estimated from few doses,ERN2; [1],1.4 µM
O=C1N=C(NCCc2ccc(Cl)cc2)S/C1=C\c1ccc2ncccc2c1 [RO4498479-000],potency estimated from few doses,FES; CATDS: 7.5853712865523596E-3,1.21 µM
same,potency estimated from few doses,"GRK6; compound concentrations: 100 nM and 1000 nM (sheet 'Samples'), CATDS: 6.7200037487984698E-3",1.96 µM
CN(c1ccc(NC(=O)N2CCN(CCCN3CCOCC3)CC2)cc1)c1ccnc(Nc2ccc(CS(C)(=O)=O)cc2)n1.Cl [GW830899A],potency estimated from few doses,CAMK2G; CATDS: 3.6233110942478698E-2,0.457 µM
COc1cc(Nc2ncc3c(C)nc(-c4cc5ccccc5[nH]4)n3n2)cc(OC)c1OC [GW869516X],IC50,"CSNK2A1; read-out: Average, SD, n = 2",0.446 µM
same,IC50,CSNK2A1; read-out: Rep 1,0.471 µM
same,IC50,CSNK2A1; read-out: Rep 2,0.421 µM
same,IC50,"CSNK2A2; read-out: Average, SD, n = 2",0.319 µM
same,IC50,CSNK2A2; read-out: Rep 1,0.135 µM
same,IC50,CSNK2A2; read-out: Rep 2,0.503 µM
CNC(=O)c1ccccc1Nc1nc(Nc2ccc(N3CCOCC3)cc2)ncc1Cl.Cl [GSK1576028A],potency estimated from few doses,MAP3K4; [1],1.69 µM
CCN(CC)Cc1ccc(Nc2nccc(-c3cnn4ncccc34)n2)cc1 [GW780056X],potency estimated from few doses,CDK12; CATDS: 2.2557982772038999E-2,0.899 µM
same,potency estimated from few doses,CDK4; CATDS: 1.9618421656054302E-2,1.42 µM
Cl.Cl.NC(CNC(=O)c1cc(Br)c(-c2ccnc3[nH]ccc23)s1)c1ccccc1.NC(CNC(=O)c1cc(Br)c(-c2ccnc3[nH]ccc23)s1)c1ccccc1 (stereo not drawn) [GSK1322949A],potency estimated from few doses,CDK4; CATDS: 3.2269694765046902E-2,1.03 µM
same,potency estimated from few doses,"MCM5; compound concentrations: 100 nM and 1000 nM (sheet 'Samples'), CATDS: 2.5853375360702799E-2",1.76 µM
same,potency estimated from few doses,"MDN1; compound concentrations: 100 nM and 1000 nM (sheet 'Samples'), CATDS: 2.3593450099353701E-2",2.3 µM
same,potency estimated from few doses,PLK1; CATDS: 2.70929722302506E-2,1.55 µM
Cc1cc(-c2ccnc(Nc3cccc(C#N)c3)n2)cc(C)c1O [GSK1440913A],potency estimated from few doses,"ADRBK1; compound concentrations: 100 nM and 1000 nM (sheet 'Samples'), CATDS: 7.8557926604231804E-2",1.43 µM
O=C(O)C(F)(F)F.O=C(O)C(F)(F)F.O=c1[nH]ccc2nc(N[C@@H]3CCCNC3)nc(Nc3ccc(S(=O)(=O)N4CCOCC4)cc3)c12.O=c1[nH]ccc2nc(N[C@@H]3CCCNC3)nc(Nc3ccc(S(=O)(=O)N4CCOCC4)cc3)c12 [GSK2177277A],potency estimated from few doses,CDK4; CATDS: 6.3800508588872503E-3,1.6 µM
FC(F)(F)c1ccc(-c2ncn(CCCN3CCOCC3)c2-c2ccncc2)cc1 [SB-217780],potency estimated from few doses,MAP3K6; CATDS: 0.20378278704682301,1.72 µM
COc1ccc(-c2cc3c(N)ncnc3o2)cc1 [GW642138X],potency estimated from few doses,"ADRBK1; compound concentrations: 100 nM and 1000 nM (sheet 'Samples'), CATDS: 0.10043155858125399",1.82 µM
CNCc1ccc(-c2cc(-c3nc(-c4ccc(S(=O)(=O)C(C)C)cc4)cnc3N)on2)cc1 [VE-822],potency estimated from few doses,MAP3K1; [1],1.26 µM
CNc1cc(-c2ccc3c(N)n[nH]c3c2)nc(N)n1 [GSK2224810A],potency estimated from few doses,ACVR2B; [1],1.19 µM
COc1cc[nH]c1/C=C1\C(=O)Nc2ccc(F)c(C#CC3(O)CCNCC3)c21.Cl [RO0282986-001],potency estimated from few doses,CAMK2G; CATDS: 2.3496297830239501E-2,0.154 µM
COc1cc(Nc2nccc(N3CCC(NC(=O)c4cccc(NC(C)=O)c4)C3)n2)cc(OC)c1OC (stereo not drawn) [GSK1379754A],potency estimated from few doses,PIM3; CATDS: 9.0008616948043199E-2,1.47 µM
CCn1c(-c2cccnc2O)nc2cnccc21 [SB-736715],potency estimated from few doses,EPHA7; CATDS: 1.2240200797628401E-2,2.08 µM
same,potency estimated from few doses,"GRK6; compound concentrations: 100 nM and 1000 nM (sheet 'Samples'), CATDS: 1.19944612945155E-2",2.19 µM
same,potency estimated from few doses,PIM3; CATDS: 1.44947330035029E-2,1.39 µM
CC(C)Nc1cc(-c2ccc3c(N)n[nH]c3c2)nc(N)n1 [GSK2221681A],potency estimated from few doses,PRKCZ,1.52 µM
O=C(O)C(F)(F)F.O=c1[nH]ccc2nc(N[C@@H]3CCNC3)nc(Nc3ccc4c(c3)S(=O)(=O)CC4)c12 [GSK2181306A],potency estimated from few doses,PIM3; CATDS: 5.1317659487183503E-2,0.0364 µM
COc1cc(Nc2nccc(-c3cnn4ncccc34)n2)cc(OC)c1 [GW801372X],potency estimated from few doses,"MCM5; compound concentrations: 100 nM and 1000 nM (sheet 'Samples'), CATDS: 1.9115246172466901E-2",1.39 µM
CC(C)Oc1ccc2c(-c3ccnc(Nc4ccc(N5CCN(C)CC5)cc4)n3)cnn2n1 [GW696155X],potency estimated from few doses,NEK1; [1],1.13 µM
CCC(CC)(CC)n1cnc2c(N)ncnc21 [SKF-97620],potency estimated from few doses,PLK1; CATDS: 2.3248772158463601E-2,2.3 µM
Nc1nccc(-c2ccc3c(N)n[nH]c3c2)n1 [GSK1034945A],potency estimated from few doses,PRKCZ,1.83 µM
Nc1nc(-c2ccc3c(N)n[nH]c3c2)cc(N2CCCC(NC(=O)c3ccccc3)C2)n1 (stereo not drawn) [GSK2286775B],potency estimated from few doses,ADRBK1; [1],2.05 µM
same,potency estimated from few doses,ERN2; [1],1.58 µM
same,potency estimated from few doses,MDN1; [1],1.29 µM
Cl.Cl.NCC(NCc1ccc(-c2ccnc3[nH]ccc23)s1)c1ccccc1.NCC(NCc1ccc(-c2ccnc3[nH]ccc23)s1)c1ccccc1 (stereo not drawn) [GSK1321565A],potency estimated from few doses,GRK6; [1],1.6 µM
CC(C)N1CC(=O)N(C)c2cnc(Nc3cccc(S(=O)(=O)CCN4CCOCC4)c3)nc21 [BI00009348],potency estimated from few doses,"MAP3K1; compound concentrations: 100 nM and 1000 nM (sheet 'Samples'), CATDS: 5.2672429134220697E-2",1.56 µM
same,potency estimated from few doses,MAP3K6; CATDS: 7.2828700738199706E-2,0.698 µM
NS(=O)(=O)c1ccc(NC=C2C(=O)Nc3ccc4ncsc4c32)cc1 [GW589933X],potency estimated from few doses,CDK12; CATDS: 1.98005897918999E-2,1.01 µM
CCn1c(-c2nonc2N)nc2cncc(Br)c21 [SB-738004],potency estimated from few doses,PRKCZ,0.544 µM
Cc1cccc(-c2cc(-c3c[nH]nc3-c3ccccn3)ccn2)c1 [GW679395X],potency estimated from few doses,ACVR2B; [1],1.66 µM
same,potency estimated from few doses,MCM5; [1],2.22 µM
